Activity calls are given as the source filed them. Rule for the calls: active = hit-call score of the fitted dose curve at least 0.9, where 1 is the maximum; inactive = score below 0.9.
Key:
[1] = read-out: Matrix Metallopeptidase 1 (MMP1), MMP1 (gene 4312); assay: BSK_hDFCGF_MMP1: BioMAP Diversity Plus: hDFCGF Assay for Matrix Metallopeptidase 1 (MMP1) Biomarker Activity (AID 2283064); settings: primary human foreskin fibroblasts; actives raise or lower the signal
How it was run: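 Primary human foreskin fibroblasts exposed to chemicals for 24 h; MMP1 measured by ELISA. Cytotoxicity tracked by SRB staining in parallel cultures; bidirectional fit relative to DMSO.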

[2] = read-out: Vascular cell adhesion molecule 1 (VCAM1), VCAM1 (gene 7412); assay: BSK_hDFCGF_VCAM1: BioMAP Diversity Plus: hDFCGF Assay for Vascular cell adhesion molecule 1 (VCAM1) Biomarker Activity (AID 2283065); settings: primary human foreskin fibroblasts; actives raise or lower the signal
How it was run: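 ELISA readout of VCAM-1 on human dermal fibroblast primary cultures, 24 h after chemical exposure. Gain or loss of signal fitted in both directions against DMSO baseline.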

[3] = read-out: Plasminogen activator inhibitor-1 (PAI1), SERPINE1 (gene 5054); assay: BSK_hDFCGF_PAI1: BioMAP Diversity Plus: hDFCGF Assay for Plasminogen activator inhibitor-1 (PAI1) Biomarker Activity (AID 2283066); settings: primary human foreskin fibroblasts; actives raise or lower the signal
How it was run: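 Human foreskin fibroblasts in the hDFCGF system were dosed with compound for 24 h; PAI-1 was quantified by ELISA. Bidirectional curve fitting used DMSO as negative control and baseline.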

[4] = read-out: Intercellular Adhesion Molecule 1 (ICAM1), ICAM1 (gene 3383); assay: BSK_KF3CT_ICAM1: BioMAP Diversity Plus: KF3CT Assay for Intercellular Adhesion Molecule 1 (ICAM1) Biomarker Activity (AID 2283067); settings: primary human keratinocytes with fibroblasts; actives raise or lower the signal
How it was run: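 Cell-surface ICAM-1 was measured by ELISA 24 h after dosing primary human skin keratinocytes co-cultured with fibroblasts. Parallel SRB staining tracked overt cytotoxicity. Gain or loss of signal was fitted relative to DMSO.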

[5] = read-out: Interferon-gamma inducible Protein 10 (IP10), CXCL10 (gene 3627); assay: BSK_KF3CT_IP10: BioMAP Diversity Plus: KF3CT Assay for Interferon-gamma inducible Protein 10 (IP10) Biomarker Activity (AID 2283068); settings: primary human keratinocytes with fibroblasts; actives raise or lower the signal
How it was run: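 In a primary skin co-culture of keratinocytes and fibroblasts, IP-10 is quantified by ELISA at 24 h after dosing. SRB staining of parallel wells monitors overt toxicity. Curves are fitted both directions against DMSO.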

[6] = BSK_KF3CT_SRB: Viability Assessment in the BioMAP Diversity Plus: KF3CT Assay (AID 2283069); settings: primary human keratinocytes with fibroblasts;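 note: total protein by sulforhodamine B staining as a cytotoxicity measure; read 24 h after compound addition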
How it was run: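 Human keratinocyte and foreskin fibroblast co-culture exposed to chemical for 24 h. Total protein measured in parallel cultures by 0.1% sulforhodamine B staining after 10% TCA fixation, read at 560 nm; bidirectional fit relative to DMSO.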

[7] = read-out: Interleukin-1 alpha (IL1a), IL1A (gene 3552); assay: BSK_KF3CT_IL1a: BioMAP Diversity Plus: KF3CT Assay for Interleukin-1 alpha (IL1a) Biomarker Activity (AID 2283070); settings: primary human keratinocytes with fibroblasts; actives raise or lower the signal
How it was run: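 Primary human keratinocyte plus foreskin fibroblast co-culture, dosed and measured at 24 h in 96-well plates. IL-1a level quantified by ELISA; bidirectional fit relative to DMSO.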

[8] = read-out: TIMP metallopeptidase inhibitor 2 (TIMP2), TIMP2 (gene 7077); assay: BSK_KF3CT_TIMP2: BioMAP Diversity Plus: KF3CT Assay for TIMP metallopeptidase inhibitor 2 (TIMP2) Biomarker Activity (AID 2283071); settings: primary human keratinocytes with fibroblasts; actives raise or lower the signal
How it was run: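 Human primary keratinocyte/foreskin fibroblast co-culture dosed with chemical and sampled at 24 h. TIMP-2 levels quantified by ELISA; bidirectional fitting against DMSO negative control as baseline.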

[9] = read-out: Transforming growth factor beta 1 (TGFb1), TGFB1 (gene 7040); assay: BSK_KF3CT_TGFb1: BioMAP Diversity Plus: KF3CT Assay for Transforming growth factor beta 1 (TGFb1) Biomarker Activity (AID 2283072); settings: primary human keratinocytes with fibroblasts; actives raise or lower the signal
How it was run: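 Human keratinocyte plus foreskin fibroblast primary co-culture, dosed with chemical for 24 h. TGF-b1 quantified by ELISA. Activity fitted bidirectionally against DMSO negative control as baseline.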

[10] = read-out: C-C motif chemokine 2 (Homo sapiens) (UniProt P13500); assay: BSK_KF3CT_MCP1: BioMAP Diversity Plus: KF3CT Assay for Monocyte Chemoattractant Protein 1 (MCP1/CCL2) Biomarker Activity (AID 2283073); settings: primary human keratinocytes with fibroblasts; actives raise or lower the signal
How it was run: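 ELISA read-out of MCP-1, 24 h post-dose, in primary human skin keratinocytes co-cultured with fibroblasts. Parallel SRB staining monitors cytotoxicity; changes fitted both directions relative to DMSO.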

[11] = read-out: urokinase plasminogen activator (uPA), PLAU (gene 5328); assay: BSK_KF3CT_uPA: BioMAP Diversity Plus: KF3CT Assay for urokinase plasminogen activator (uPA) Biomarker Activity (AID 2283075); settings: primary human keratinocytes with fibroblasts; actives raise or lower the signal
How it was run: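 Primary human keratinocyte/foreskin fibroblast co-culture exposed to chemical; uPA measured by ELISA at 24 h. Bidirectional fit versus DMSO, with parallel SRB total-protein staining for cytotoxicity.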

CD40, CD40 (gene 958) = assay: BSK_LPS_CD40: BioMAP Diversity Plus: LPS Assay for CD40 Biomarker Activity (AID 2283076); settings: primary human HUVEC with PBMC; actives raise or lower the signal
How it was run: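 In the LPS system of human endothelial cells with peripheral blood mononuclear cells, CD40 levels were read by ELISA 24 h post-treatment. Signal changes in either direction were fitted against the DMSO baseline, with parallel SRB protein staining.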

[12] = read-out: E-selectin (Homo sapiens) (UniProt P16581); assay: BSK_LPS_Eselectin: BioMAP Diversity Plus: LPS Assay for Eselectin Biomarker Activity (AID 2283077); settings: primary human HUVEC with PBMC; actives raise or lower the signal
How it was run: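 E-selectin ELISA on LPS-stimulated endothelial cell/PBMC co-cultures, read 24 h post-treatment; gains and losses fitted against DMSO. Parallel SRB staining (0.1% SRB after 10% TCA fixation, 560 nm) flags overt cytotoxicity.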

[13] = read-out: Interleukin-8 (IL8), CXCL8 (gene 3576); assay: BSK_LPS_IL8: BioMAP Diversity Plus: LPS Assay for Interleukin-8 (IL8) Biomarker Activity (AID 2283078); settings: primary human HUVEC with PBMC; actives raise or lower the signal
How it was run: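 ELISA read-out of IL-8 after 24 h chemical treatment of LPS-activated endothelial/PBMC human primary co-cultures. Changes either up or down relative to DMSO; overt cytotoxicity checked by sulforhodamine B staining in parallel wells.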

[14] = BSK_LPS_SRB: Viability Assessment in the BioMAP Diversity Plus: LPS Assay (AID 2283079); settings: primary human HUVEC with PBMC;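 note: total protein by sulforhodamine B absorbance as a cytotoxicity measure; measured one day after compound addition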
How it was run: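 SRB viability endpoint: cells fixed with 10% TCA, stained with 0.1% SRB, read at 560 nm, 24 h post-dose. HUVEC/PBMC co-culture; signal change in either direction scored relative to DMSO.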

[15] = read-out: Interleukin-1 alpha (IL1a), IL1A (gene 3552); assay: BSK_LPS_IL1a: BioMAP Diversity Plus: LPS Assay for Interleukin-1 alpha (IL1a) Biomarker Activity (AID 2283080); settings: primary human HUVEC with PBMC; actives raise or lower the signal
How it was run: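 Readout is IL-1a level by ELISA, 24 h post-dose, fitted as gain or loss relative to DMSO. System: LPS-activated human primary co-culture of vascular endothelium and peripheral blood mononuclear cells, with parallel SRB total-protein cytotoxicity.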

[16] = read-out: Monocyte Chemoattractant Protein-1 (MCP1), CCL2 (gene 6347); assay: BSK_LPS_MCP1: BioMAP Diversity Plus: LPS Assay for Monocyte Chemoattractant Protein-1 (MCP1) Biomarker Activity (AID 2283081); settings: primary human HUVEC with PBMC; actives raise or lower the signal
How it was run: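 Secreted MCP-1 read by ELISA at 24 h post-dosing in an LPS-activated co-culture of endothelial cells with peripheral blood mononuclear cells. Fits run in both directions, DMSO as baseline; parallel SRB staining tracks overt cytotoxicity.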

[17] = BSK_LPS_PGE2: BioMAP Diversity Plus: LPS Assay for Prostaglandin E2 (PGE2) Biomarker Activity (AID 2283082); settings: primary human HUVEC with PBMC; actives raise or lower the signal
How it was run: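 HUVEC plus PBMC co-culture stimulated with LPS; secreted PGE2 quantified by ELISA 24 h after chemical dosing. Activity fitted bidirectionally against DMSO as negative control and baseline; parallel SRB total-protein staining served as cytotoxicity check.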

[18] = read-out: Macrophage colony-stimulating factor (MCSF), CSF1 (gene 1435); assay: BSK_LPS_MCSF: BioMAP Diversity Plus: LPS Assay for Macrophage colony-stimulating factor (MCSF) Biomarker Activity (AID 2283083); settings: primary human HUVEC with PBMC; actives raise or lower the signal
How it was run: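 Bidirectional fitting against DMSO was applied to M-CSF levels read by ELISA at 24 h post-dose. The system pairs human umbilical vein endothelium with peripheral blood mononuclear cells; parallel SRB staining tracked cytotoxicity.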

[19] = read-out: Matrix Metallopeptidase 9 (MMP9), MMP9 (gene 4318); assay: BSK_KF3CT_MMP9: BioMAP Diversity Plus: KF3CT Assay for Matrix Metallopeptidase 9 (MMP9) Biomarker Activity (AID 2283074); settings: primary human keratinocytes with fibroblasts; actives raise or lower the signal
How it was run: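 Human keratinocyte and foreskin fibroblast co-culture exposed to chemicals for 24 h; MMP9 biomarker measured by ELISA, bidirectional fitting relative to DMSO; cytotoxicity tracked by SRB total protein staining in parallel cultures.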

Measured: outcome

E-selectin (Homo sapiens), sequence (P16581 whole entry, looked up): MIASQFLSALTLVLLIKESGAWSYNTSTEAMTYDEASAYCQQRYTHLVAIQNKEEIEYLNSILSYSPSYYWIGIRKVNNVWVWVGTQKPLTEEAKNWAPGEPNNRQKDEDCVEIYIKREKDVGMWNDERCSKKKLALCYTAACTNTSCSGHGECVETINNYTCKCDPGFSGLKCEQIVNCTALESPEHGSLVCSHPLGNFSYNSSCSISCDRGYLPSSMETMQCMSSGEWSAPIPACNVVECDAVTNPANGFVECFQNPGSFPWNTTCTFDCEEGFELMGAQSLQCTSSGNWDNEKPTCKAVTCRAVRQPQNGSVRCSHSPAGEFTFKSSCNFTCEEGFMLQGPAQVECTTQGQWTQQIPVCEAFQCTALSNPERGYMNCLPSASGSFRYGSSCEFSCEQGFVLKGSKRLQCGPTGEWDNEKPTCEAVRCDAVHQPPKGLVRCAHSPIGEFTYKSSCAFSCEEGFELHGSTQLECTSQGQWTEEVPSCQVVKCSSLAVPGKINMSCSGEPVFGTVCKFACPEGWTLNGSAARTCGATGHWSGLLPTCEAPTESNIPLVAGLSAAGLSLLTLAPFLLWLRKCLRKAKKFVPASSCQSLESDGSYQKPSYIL

Clc1cccc(Cl)c1Cl
inactive: [1] | [2] | [3] | [4] | [5] | [6] | [7] | [8] | [9] | [10] | [11] | CD40, CD40 (gene 958) | [12] | [13] | [14] | [15] | [16] | [17] | [18]

CCN(CC)C(=O)C(Cl)=C(C)OP(=O)(OC)OC
inactive: [1] | [2] | [3] | [4] | [5] | [6] | [7] | [8] | [10] | [19] | [11] | CD40, CD40 (gene 958) | [12] | [13] | [14] | [15] | [16] | [17] | [18]

Reference: PubChem BioAssay (EPA / NIEHS)
